Test results reported in ChEMBL document CHEMBL1157539, “Thousands of chemical starting points for antimalarial lead identification” (Nature, 2010).

Assays:
Assay type in all cases: functional
Plasmodium falciparum [1] = assay: GSK_TCMDC: Inhibition of Plasmodium falciparum 3D7 in whole red blood cells, using parasite LDH activity as an index of growth. Test compounds present at 2uM
Plasmodium falciparum [2] = assay: GSK_TCMDC: Inhibition of Plasmodium falciparum Dd2 in whole red blood cells, using parasite LDH activity as an index of growth. Test compounds present at 2uM
HepG2 = assay: GSK_TCMDC: Percent inhibition of human HepG2 cell line. Test compounds present at 10uM.

SMILES	Inhibition (Plasmodium falciparum [1])	Inhibition (Plasmodium falciparum [2])	Inhibition (HepG2)
COc1cccc(-c2ccc(C(=O)NC3CCN(Cc4ccc(C(C)(C)C)cc4)CC3)s2)c1.O=C(O)C(F)(F)F	85%	23%	43%
CCC(O)c1ccc(Br)cc1NC(=O)c1cccc(Cl)c1 (stereo not drawn)	80%	52%	0%
Nc1nccc2ccc(-c3cccc(OCc4ccccc4)c3)cc12.O=C(O)C(F)(F)F	100%	81%	47%
Cc1cccc2nc(-c3cccc(-c4ccc(NC(=O)CN5CCN(C)CC5)cc4)c3)[nH]c12	100%	99%	45%
COc1cccc(NC(=O)NC2CCN(c3ccnc(Nc4ccc(F)cc4)n3)C2)c1 (stereo not drawn)	100%	71%	9%
CC(C)Sc1nncc(-c2cnnc(SC(C)C)n2)n1	100%	100%	0%
Cc1ccc2[nH]c(C)cc(=NN=CC=Cc3ccccc3)c2c1	92%	28%	0%
O=C(Nc1ccc(Cl)cc1)c1ccc(S(=O)(=O)NCC2CCN(CC3CCCCC3)CC2)cc1.O=C(O)C(F)(F)F	93%	8%	40%
CCCCCCC(N)c1ccc(OCCCOc2ccc(C(N)CCCCCC)cc2)cc1.Cl (stereo not drawn)	88%	70%	100%
CCN(CC)CCCC(C)Nc1c2ccccc2nc2ccc3ccccc3c12.Cl (stereo not drawn)	100%	89%	24%
CN(C)CCCOc1ccccc1CN1CC[C@H](NC(=O)c2ccc(Cl)c(Cl)c2)C1.O=C(O)C(F)(F)F	94%	54%	42%
